Assay results as given in PubChem BioAssay (Tox21).
Calls of active or inactive are those of the source. The call rests on the fitted dose curve; in most records, active means well fitted curve in the direction sought with a large enough effect in the repeat runs; inconclusive means weak or mixed curves; inactive means flat fitted curve, though single readings scatter.
On the % scale 0 is the no-effect control and ±100 the full control effect.

Assay: qHTS assay to test for compound auto fluorescence at 535 nm (green) in HEK293 cell free culture (AID 720682)
Conditions: cell-free medium, green autofluorescence 485/535 nm, hits give high values; series mostly up to 91.3 µM; activity change: at the top concentration
Description: U.S. Tox21 Program National Center for Advancing Translational Sciences [NCATS] NIH Chemical Genomics Center [NCGC] U.S. Environmental Protection Agency [EPA] National Institutes of Environmental Health Sciences [NIEHS] National Toxicology Program [NTP] U.S. Food and Drug Administration [FDA] Tox21 Assay Overview: Compound auto fluorescence often interferes with screening of the compound library against various biological targets and signaling pathways. Some of these compounds may have fluorophoric properties. Such properties may interfere with the assay outputs resulting in false positives and/or negatives. To decrease such complications and ensure the compound activities are relevant in terms of biological response, the Tox21 10K compound library was screened for auto fluorescence. From the fluorophores used as reporter signals in our screening assays, the auto fluorescence equivalencies of compounds against three fluorophores have been evaluated: Triamterene, Fluorescein and Rose Bengal sodium for blue, green and red fluorescence, respectively. The fluorescence intensities were measured using Excitation/Emission wavelengths at 405/460nm, 485/535nm and 540/590nm for blue, green and red labels, respectively. This assay includes the green fluorescence data.
Tox21 Assay Protocol Summary: 5 uL of culture medium (DMEM containing 10% FBS) per well was dispensed into black wall/clear bottom 1536-well plates using a Multidrop Combi Dispenser (ThermoFisher Scientific, Waltham, MA). After 23 nL compound or DMSO vehicle was transferred into assay plate by a pintool work station (Kalypsys, San Diego, CA), fluorescence intensities in the assay plates were measured by an Envision (PerkinElmer, Shelton, CT) plate reader using three labels for measuring blue, green and red fluorescence at […] 460, 535 and 590nm respectively.
For `CC1(C)S[C@@H]2[C@H](N=CN3CCCCCC3)C(=O)N2[C@H]1C(=O)O`, the “activity change” value was -0.0823% [at 46 µM] (inactive). With `N#Cc1ccc(C(=O)O)cc1` the “activity change” value was 0.0686% (inactive). In the case of `N[C@@H](COP(=O)(O)O)C(=O)O`, the “activity change” value is reported as 0.0423% [at 46 µM] (inactive). In the case of `OC[C@H](Cc1cccc(O)c1)[C@H](CO)Cc1cccc(O)c1`, the “activity change” value is reported as -0.0528% [at 95.7 µM] (inactive). With `O=C(NCCc1c[nH]c2ccccc12)c1cccnc1` the “activity change” value was -0.1% [at 46 µM] (inactive). With `O=S(=O)(O)CCN1CCN(CCO)CC1` the “activity change” value was -0.0355% (inactive). With `Cc1cccc(C)c1NC(=O)c1ccccc1C(=O)O` the “activity change” value was 0.0092% [at 46 µM] (inactive). For `C[C@@H](O)[C@H]1C(=O)N2C(C(=O)O)=C(SCCN=CN)C[C@H]12`, the activity change was -0.0504% [at 18.6 µM] (inactive). In the case of `C=C(C)C1CCC(C)(O)CC1` (stereo not given), the “activity change” value is reported as 0.0121% (inactive). With `O=C(O)c1cc(Br)c(O)c(Br)c1` the “activity change” value was -0.0213% (inactive). In the case of `CC/C=C\CC1=C(C)CCC1=O`, the “activity change” value is reported as 0.0151% (inactive). With `C[Si](C)(C)C` the “activity change” value was 0.0039% (inactive). In the case of `BrCc1cccc(Oc2ccccc2)c1`, the “activity change” value is reported as 0.0089% (inactive). With `C=C(C)C(=O)OCC(C)(C)COC(=O)C(=C)C` the “activity change” value was -0.0002% (inactive). In the case of `CCNC(=O)C1CC(C)CCC1C(C)C` (stereo not given), the “activity change” value is reported as -0.0156% (inactive). With `CCC(C)(CCC(C)C)C(=O)O` (stereo not given) the “activity change” value was 0.0006% (inactive). For `CC1(CO)CN(c2ccccc2)NC1=O` (stereo not given), the “activity change” value was 0.017% (inactive). With `CC(=O)N[C@@H](CCC(=O)O)C(=O)O` the “activity change” value was 0.0042% [at 46 µM] (inactive). With `CCCCCCOC(=O)CC` the “activity change” value was 0.127% (inactive). With `C=C1CC/C=C(\C)CC[C@@H]2[C@@H]1CC2(C)C` the “activity change” value was 0.0005% (inactive). With `COCCOCCOCCOCCO` the “activity change” value was 0.0173% (inactive). With `CCCCN` the “activity change” value was 0.029% [at 46 µM] (inactive). In the case of `Nc1ccc(S(=O)(=O)Nc2ccc(Cl)nn2)cc1`, the outcome is reported as “inactive”. For `CC(=O)Nc1cccc(C)c1`, the “activity change” value was 0.0218% (inactive). In the case of `COc1ccc(Br)c(C)c1`, the “activity change” value is reported as 0.139% (inactive). With `O=C(O)c1ccc(Cl)cc1Cl` the “activity change” value was -0.0013% [at 95.7 µM] (inactive). In the case of `O=C1c2ccccc2C(=O)C1c1ccccc1`, the activity change is reported as -0.148% [at 18.6 µM] (inactive). In the case of `CC(CN)CC(C)(C)CCN` (stereo not given), the “activity change” value is reported as -0.0599% [at 203 µM] (inactive). In the case of `CN(C)c1ccc(C=O)cc1`, the “activity change” value is reported as -0.0216% (inactive). With `CCOC(=O)/C=C/c1ccccc1` the “activity change” value was -0.0486% (inactive). In the case of `CC(=O)CCCCn1c(=O)c2c(ncn2C)n(C)c1=O`, the activity change is reported as 0.0172% [at 18.6 µM] (inactive). For `COP(=O)(OC)OC(c1ccc(Cl)cc1)P(=O)(OC)OC` (stereo not given), the “activity change” value was 0.0743% [at 46 µM] (inactive). For `COC(=O)CCc1ccc(OCC(O)CNC(C)C)cc1` (stereo not given), the “activity change” value was -0.11% [at 46 µM] (inactive). In the case of `CC(C)CCCC(C)(C)O`, the “activity change” value is reported as -0.0167% (inactive). In the case of `CC(C)CC(C)CC(C)CC(C)COC(=O)c1ccccc1C(=O)OCC(C)CC(C)CC(C)CC(C)C` (stereo not given), the “activity change” value is reported as -0.0051% (inactive). For `Nc1ncnc(Nc2ccccc2)n1`, the “activity change” value was -0.0037% [at 46 µM] (inactive). In the case of `O=C1CCCC(=O)O1`, the “activity change” value is reported as -0.0452% (inactive). In the case of `O=C(c1ccc(O)cc1)c1ccc(O)c(O)c1O`, the “activity change” value is reported as -0.0137% (inactive). In the case of `C[C@H](N)[C@H](O)c1cccc(O)c1`, the activity change is reported as 0.048% [at 18.6 µM] (inactive). For `Cc1ccccc1N=O`, the “activity change” value was -0.0906% [at 95.7 µM] (inactive).
